Shown are actives, neighbours in structure and some others; about 15% of the full set was active somewhere.
Pf growth 48h: P. falciparum growth inhibition at 48 hours (one generation); P. falciparum luciferase growth in erythrocytes, 48 h; Potency, µM (titrated, usually from 28.7 µM), without a hit: at the highest dose activity change, negative = inhibition, actives largely listed as inhibitors; 310,000 compounds, 5.9% hits; AID 504832; also: potency is read from the fitted curve at half-maximal effect; % is scaled to controls: 0 for no effect and ±100 for the full control effect
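A one-generation exposure of luciferase-tagged malaria parasites in RPMI 1640/Albumax erythrocyte culture, 37 C and 5% CO2. Inhibition is inferred from decreased luminescence after adding detection reagent.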
Sm TGR block: blocks Schistosoma mansoni thioredoxin glutathione reductase; Q962Y6; purified TGR, DTNB reduction, TNB absorbance 405 nm; Potency, µM (series often up to 114 µM), without a hit: at the top dose activity change, negative = inhibition, hits mostly inhibitors; 360,000 compounds, 3% hits; also: potency is read from the fitted curve at half-maximal effect; % is scaled to controls: 0 for no effect and ±100 for the full control effect; nearly all actives have a fitted effect of over 60% in size
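TGR 20 nM + NADPH 100 uM (dispensed conc.), cpd preinc 15 min RT; start with NADPH (500 uM addition) then DTNB (15 mM addition). Kinetic TNB absorbance, 405 nm filter. Four-parameter Hill fit across titration.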
Pf growth 96h: P. falciparum growth inhibition at 96 hour, primary screen for plastid delayed-death inhibitors; Potency, µM (doses to about 28.7 µM), for inactives: at the highest dose activity change, negative = inhibition, actives largely listed as inhibitors; AID 504834; P. falciparum luciferase reporter growth, 96 h; 320,000 compounds, 6.9% hits; also: potency is read from the fitted curve at half-maximal effect; % is scaled to controls: 0 for no effect and ±100 for the full control effect
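Two-generation exposure (96 h) targets delayed-death phenotype. Reporter parasites carrying integrated firefly luciferase, in red cells at 2% hematocrit and 0.05% parasitemia final, kept at 37 C, 5% CO2; luminescence loss indicates inhibition.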
HCMV inh: human cytomegalovirus inhibition; HFF cells, HCMV-luciferase reporter, 72 h; active compounds read low; activity change, negative = inhibition, % at 57.5 µM; AID 1259415; 410,000 compounds, 4.5% hits; in the data active = activity change below about -60%; inconclusive = no clear call, values can overlap the other calls; inactive = above about -39%; also: % is scaled to controls: 0 for no effect and ±100 for the full control effect
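Human foreskin fibroblasts infected with luciferase-reporter HCMV at MOI 1 PFU/cell, compounds at two doses. Luciferase measured 72 h post infection; normalized to buffer-only basal and Salinomycin (10uM) controls.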
HCV inhibitor: blocks hepatitis C virus; Huh7.5.1 HCVcc-Cre infection, luciferase reporter, 44 h; 340,000 compounds, 3.4% hits; Potency, µM (top dose mostly 41.8 µM), for inactives: at the top dose activity change, negative = inhibition, hits mostly inhibitors; also: potency is read from the fitted curve at half-maximal effect; % is scaled to controls: 0 for no effect and ±100 for the full control effect
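Reporter virus HCVcc-Cre (~0.5 moi) infects cells exposed to compound; seeding density 1,000 cells/well with 4 h settling beforehand. Luminescence, 15 sec read, taken 44 h post-infection following a 15 min RT substrate incubation.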
SARS PLP yeast: inhibitors of SARS-CoV papain-like protease in yeast | AID 485353 | 330,000 compounds, 0.19% hits | Potency, µM (doses to about 32.9 µM), inactives show top-dose activity, positive = growth rescue, most hits filed as activators | S. cerevisiae expressing SARS-CoV PLpro, growth rescue; calls by dose curve; also: potency is read from the fitted curve at half-maximal effect; 0% is about no effect; nearly all actives have a fitted effect of over 55% in size
Active calls of the source: *; ? = inconclusive; nt = not tested or not shown; + = active, no number; [ ] = dose if it differs, or a comment. Unless noted, calls follow the shape of the dose curve; as a rule, active = well fitted curve in the direction sought with a large enough effect; inconclusive = small, poorly fitted or top-dose-only effect, or another doubt; inactive = no such curve, though single readings can be large; an effect the other way counts as inactive or inconclusive.

SMILES	Pf growth 48h	Sm TGR block	Pf growth 96h	HCMV inh	HCV inhibitor	SARS PLP yeast
Cc1ccc(-c2cc(C(=O)N/N=C/c3c(C)nn(-c4ccccc4)c3C)[nH]n2)cc1	11.7µM*	2.8%	6.57µM*	-98.5*	?	-11.3%
Cn1ccnc1SCC(=O)c1cccc(Br)c1	nt	-33.0%	-5.2%	74.0	17.1%	3.1%
O=C(CN1C(=O)C2CCCCN2c2ccc(C(=O)N3CCCC3)cc21)NCc1ccc(F)cc1 (stereo unspecified)	nt	8.4%	nt	1.3	nt	nt
Cc1ccc(NC(=O)COc2ncnc3c(Cl)cc(Cl)cc23)cc1[N+](=O)[O-]	35.7%	4.47µM*	72.2%	2.3	-4.6%	-17.8%
O=C(O)C1C(c2ccccc2)c2ccccc2C(O)C1CO (stereo unspecified)	nt	nt	nt	-11.5	16.2%	nt
COc1cc(/C=C2\SC(=Nc3ccccc3)N(CCc3c[nH]c4ccccc34)C2=O)ccc1OC(C)C(=O)O (stereo unspecified)	10.4µM*	2.1%	5.22µM*	-32.1	?	7.3%
CCc1nnc(NC(=O)C2CCCN(c3nc(C)cc(C)n3)C2)s1 (stereo unspecified)	20.1%	3.5%	4.65µM*	2.5	-7.5%	-2.5%
CNC(=O)C1CCCN(c2nnc(C)c3c(C)n(-c4ccccc4)nc23)C1 (stereo unspecified)	nt	0.1%	nt	8.0	nt	nt
COc1ccccc1-n1cc(-c2ccccc2)[nH]c1=S	?	1.8%	16.3%	1.2	-14.5%	1.3%
O=C1C2C(C(=O)N1CCN1CCN(Cc3ccc([N+](=O)[O-])cc3)CC1)[C@H]1C=C[C@@H]2C1 (stereo partly specified)	-4.2%	-16.4%	20.8%	18.6	?	-1.1%
C/C(CC(=O)Nc1ccccn1)=N\NC(=O)c1ccccc1O	9.5%	2.2%	33.4%	-91.2*	7.08µM*	?
CCO[C@@H]1OC(C(=O)N2CCN(Cc3ccc4c(c3)OCO4)CC2)=C[C@H](C2CCCCC2)[C@H]1CCCO	?	-22.4%	0.928µM*	0.1	?	0.1%
O=S(=O)(Nc1cccc2cccnc12)c1ccccc1	3.7µM*	1.7%	46.5%	-100.9*	?	-3.2%
O=C(NCc1ccco1)c1ccc2nccnc2c1	3.4%	4.7%	?	13.9	9.6%	2.1%
COc1ccc(NC(=O)N(C)C[C@H]2OCCCC[C@@H](C)Oc3ccc(NC(=O)c4ccccc4)cc3C(=O)N([C@H](C)CO)C[C@@H]2C)cc1	nt	nt	nt	43.1	nt	nt
CCN1C(=O)/C(=C\c2ccc3c(c2)OCO3)C(C(=O)OC)=C1C	3.3%	-31.7%	1.85µM*	13.1	-16.4%	-8.1%
O=C(Nc1ccc(F)cc1)Nc1cccnc1	19.9%	0.1%	31.5%	3.6	9.2%	-0.5%
COc1ccc(/C=N/NC(=O)COc2ccc(Cl)cc2Cl)cc1Cn1nc(C)cc1C	-3.0%	2.1%	106.8%	?	0.0%	-9.7%
O=C(CC1C(=O)NCCN1Cc1cccc(Oc2ccccc2)c1)NCCCn1cccn1 (stereo unspecified)	-19.1%	?	10.4µM*	-35.9	-1.4%	-0.5%
O=C(NCc1cccnc1)c1cc(Sc2ccc(F)cc2F)nc2ccccc12	?	-6.9%	-19.4%	-64.3*	10µM*	4.9%
CN(c1ccc(F)cc1)S(=O)(=O)N1CCCC(C(=O)NCc2ccccc2Cl)C1 (stereo unspecified)	nt	8.6%	nt	-39.5	nt	nt
CCOC(=O)C1CCCN(C(=O)c2cnn3c(C(F)(F)F)cc(-c4ccccc4)nc23)C1 (stereo unspecified)	9.28µM*	-4.1%	nt	-23.3	-23.5%	16.0%
CCc1nn(CCCC(=O)N2CCN(c3cccc(C)c3C)CC2)c(=O)c2cc3occc3n12	0.6%	-1.9%	?	-24.9	14.1µM*	-9.4%
COc1ccc(NC(=O)CCC(=O)N2CCCC2)c([N+](=O)[O-])c1	-6.3%	2.7%	-26.0%	?	7.5%	-2.7%
CC(C)(C)c1nc(CN2CCOCC2)cc(CN2CCOCC2)c1O	nt	0.5%	?	-28.6	9.0%	-6.0%
SMILES	Pf growth 48h	Sm TGR block	Pf growth 96h	HCMV inh	HCV inhibitor	SARS PLP yeast
CCn1c(NCc2ccccc2NS(=O)(=O)c2ccc(C)cc2)nc2ccccc21	-19.6%	-3.1%	71.2%	35.2	14.1µM*	10.3%
COCCn1c(SCc2ccc(C(=O)OC)o2)nc2ccccc2c1=O	-27.8%	-22.7%	-2.2%	25.0	-13.9%	-13.0%
CCOC(=O)c1c(NC(=O)CSc2nc3ccccc3[nH]2)sc2c1CC(C)(C)NC2(C)C	10.4µM*	-0.9%	7.38µM*	-23.5	?	5.3%
COc1ccc(CNc2nc(S(=O)(=O)c3ccccc3)c(Cl)s2)cc1OC	-12.6%	-2.9%	?	-94.6*	?	12.4%
CCn1cc(C2=NC(C(C)C)CO2)c2ccccc21 (stereo unspecified)	6.7%	4.0%	42.5%	54.9	?	0.9%
COc1ccc(C(=O)NC(C)CCn2cccn2)cc1OC1CCN(C(C)C)CC1 (stereo unspecified)	-1.4%	-21.8%	-22.0%	16.1	nt	-5.1%
O=C(/C(=C/O)N=Nc1cccc(C(F)(F)F)c1)c1ccccc1	?	55.9%	?	?	?	-1.0%
COc1cc(CN2CCN(S(=O)(=O)c3ccc(NC(C)=O)cc3)CC2)cc(OC)c1O	-0.8%	?	14.2%	nt	1.5%	-8.4%
S=C(NCCN1CCOCC1)Nc1ccc(Cl)cc1	-15.9%	3.8%	55.6%	-2.9	6.6%	9.6%
Cc1[nH]c2ccccc2c1/C=N/NC(=S)NC(C)C	-17.6%	8.1%	?	?	10µM*	-1.1%
COc1ccc(-c2nc(CCNC(=O)c3cccs3)cs2)cc1	-26.0%	-3.3%	?	?	35.5µM*	-24.1%
CC(C(=O)N(C1CC1)C1(C(=O)Nc2ccccc2)CCCC1)N1C(=O)c2ccccc2C1=O (stereo unspecified)	nt	-0.3%[11.4 µM]	?	5.9	?	-3.0%
Cc1c(C(=O)NCc2ccc(C(C)C)cc2)sc(=O)n1Cc1ccc(S(=O)(=O)N(C)C)cc1	nt	nt	nt	-68.1*	nt	nt
CC(=O)c1ccc(OCC(C)C)c(CN2CCCCC2)c1	-2.7%	0.0%	3.7µM*	?	16.9%	11.6%
CCN1CCN(Cc2c(O)ccc3c(=O)c(-c4ccc(OC)c(OC)c4)c(C)oc23)CC1	?	4.8%	-16.2%	11.6	7.4%	11.6%
NC(=O)Cc1ncc(C(F)(F)F)cc1Cl	0.0%	6.4%	0.0%	-33.7	17.3%	-1.7%
C[C@H](NC(=O)N1CCn2c1nc1ccccc12)C(=O)N1CCCCC1	12.6%	-6.1%	22.6%	+	9.5%	-6.0%
Cc1ccc(CNC(=O)c2sc3ccc(S(=O)(=O)N4CCCCC4)cc3c2N)cc1	-9.4%	8.9%	?	nt	31.6µM*	-8.2%
O=C(NC1CCCCC1)C1CCCN(S(=O)(=O)c2ccc(F)cc2)C1 (stereo unspecified)	-15.8%	23.5%	23.9%	-81.2*	7.3%	0.0%
CCSc1ccccc1C(=O)Nc1ccc([N+](=O)[O-])cc1OC	?	nt	-1.6%	?	?	-0.5%
COc1cc(C)ccc1OCCSc1nc2ccc(NC(=O)c3ccco3)cc2s1	nt	12.4%	nt	-61.4*	nt	nt

From PubChem BioAssay
